# Laboratory results as given in PubChem BioAssay (NCATS).
# “And” between values parts separate entries of the source, which are not always exact repeats. Identical values can stand only once. Inconclusive results are not listed. Entries that show only a call come without a potency. Values without a mark were called inactive. The source made the active and inactive calls. Calls follow the shape of the dose curve; as a rule, active = well fitted inhibition curve with a large enough effect; inconclusive = small, poorly fitted or top-dose-only effect; inactive = flat fitted curve, though single readings scatter. Where a SMILES comes first, the peptide text is derived from it. [ ]: non-standard residue; d: D form. The star is where a group is joined. ξ: configuration not given here. AFC = O=c1cc(C(F)(F)F)c2ccc(N*)cc2o1; ξLac(3-iPr) = CC(C)CC(O)C(=O)O; NMeV = CN[CH](C(=O)O)C(C)C; βAla = NCCC(=O)O
# Key:
# [1] = molecular target: Calcium and integrin-binding protein 1 (Homo sapiens) (UniProt Q99828); experiment: Primary qHTS for Identification of Calcium Integrin Binding Protein 1 (CIB1) Competitor (AID 1508620);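 also: GST tagged CIB1 binding a fluorescein labelled alphaIIb integrin peptide tracer; top concentration of the series differs between compounds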
# Summary of the method: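 Fluorescence polarization competition: GST-tagged CIB1 (1 uM final) preincubated with compound 15 min at room temperature, then FITC-labelled alphaIIb peptide (100 nM final) added. After 15 min at room temperature, polarization read at Ex 480/Em 540.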
# [2] = Primary qHTS for inhibitors of nuclear receptor binding SET domain protein 2 (NSD2) in an isogenic RCH-ACV NSD2 p.E1099K mutant (9B) (AID 1645876); also: nearly all actives have a fitted effect of over 70% in size; also: potency is read from the fitted curve at half-maximal effect
# Chain of Calcium and integrin-binding protein 1 (Homo sapiens) (Q99828 whole entry, looked up): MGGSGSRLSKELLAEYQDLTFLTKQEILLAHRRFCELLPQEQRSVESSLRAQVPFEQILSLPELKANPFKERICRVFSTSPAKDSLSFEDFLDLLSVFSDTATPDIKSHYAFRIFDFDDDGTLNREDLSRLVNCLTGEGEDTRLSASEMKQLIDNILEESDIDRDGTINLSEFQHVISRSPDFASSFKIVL
smiles,measurement,setting,value
CCOC(=O)C(CCc1ccccc1)NC1CSC(c2cccs2)CN(CC(=O)O)C1=O (stereo not given),Potency,[1],inactive
same,Potency,[2],inactive
O=C(O)c1ccc(OC2OC(CO)C(O)C(O)C2O)cc1 (stereo not given),Potency,[1],inactive
same,Potency,[2],inactive
CCCCNc1ncc2c(-c3ccc(F)cc3)nn(CC3CCC(N)CC3)c2n1 (stereo not given),Potency,[1],inactive
same,Potency,[2],2.24 µM (active)
CC(=O)O[C@H]1[C@H](O[C@H]2[C@@H]3C=CO[C@@H](O[C@@H]4O[C@H](CO)[C@@H](O)[C@H](O)[C@H]4O)[C@@H]3[C@@]3(CO)O[C@@H]23)O[C@@H](C)[C@H](OC(=O)/C=C/c2ccccc2)[C@H]1OC(=O)/C=C/c1ccccc1,Potency,[1],inactive
same,outcome,[2],inactive [at 9.23 µM]
C[C@@H]1CCC2C(C)(C)[C@H](O)CC[C@]2(C)[C@@]12Cc1c(O)cc3c(c1O2)CN([C@@H](CCC(=O)O)C(=O)O)C3=O (stereo not given in full),Potency,[1],inactive
same,Potency,[2],inactive
CC(=O)N[C@@H](Cc1c[nH]c2ccccc12)C(=O)N[C@@H](CCC(=O)O)C(=O)N[C@@H](Cc1cnc[nH]1)C(=O)N[C@@H](CC(=O)O)C(=O)Nc1ccc2c(C(F)(F)F)cc(=O)oc2c1 (Ac-WEHD-{AFC}),Potency,[1],inactive
same,Potency,[2],inactive
CC(/C=C/C1=CC2=CC(=O)C(C)(O)C(O)C2=CO1)=C\C(C)CCO (stereo not given),Potency,[1],inactive
same,Potency,[2],inactive
C=C(C(=O)OC)C1C(O)CC2(C)C(O)CCC(=O)C2C1O (stereo not given),Potency,[1],inactive
same,Potency,[2],inactive
COc1c2c(c(C)c3c1C(=O)OC3)OC1(C)CC(O)C34OC(OC)(CC(OC(C)=O)C3(C)C1C2)OC4(C)C (stereo not given),Potency,[1],inactive
same,Potency,[2],inactive
C[C@@H]1CCC/C=C/[C@H]2CC(=O)C[C@@H]2[C@@H](O)/C=C/C(=O)O1,Potency,[1],inactive
same,Potency,[2],inactive
CC(C)(O)/C=C/C1=CC(=O)[C@@](C)(O)C[C@H]1O,Potency,[1],inactive
same,Potency,[2],inactive
CC(=O)OC1C[C@@]2(C)[C@@H](CC[C@@H](C)[C@]23Cc2c(O)cc4c(c2O3)CNC4=O)C(C)(C)[C@@H]1O (stereo not given in full),Potency,[1],inactive
same,Potency,[2],inactive
Cc1ccc([N+](=O)[O-])cc1S(=O)(=O)N(C)/N=C/c1cnc2ccc(Br)cn12,Potency,[1],inactive
same,Potency,[2],12.9 nM (active) and 93.4 nM (active)
CC1(C)CC[C@]2(C(=O)O[C@@H]3O[C@H](CO)[C@@H](O)[C@H](O)[C@H]3O)CC[C@]3(C)C(=CCC4[C@@]5(C)CC[C@H](O[C@@H]6O[C@H](C(=O)O)[C@@H](O)[C@H](O)[C@H]6O)C(C)(C)C5CC[C@]43C)C2C1 (stereo not given in full),Potency,[1],inactive
same,"activity change, negative = viability loss",[2],-3.82% [at 9.23 µM]
CCCOC(c1cc2nccc(C(=O)O)c2[nH]1)c1ccccc1Cl (stereo not given),Potency,[1],inactive
same,Potency,[2],inactive
Nc1nc2c(ncn2[C@@H]2O[C@H](CO)[C@@H](O)[C@H]2O)c(=O)[nH]1,Potency,[1],inactive
same,Potency,[2],inactive
CC(C)CC1OC(=O)C2CCCN2C(=O)CCNC(=O)C(Cc2ccccc2)NC(=O)C(C(C)C)N(C)C(=O)C(C(C)C)N(C)C1=O (stereo not given) (cyclo([ξLac(3-iPr)][NMeV][NMeV]F[βAla]P); configuration not given here),Potency,[1],inactive
same,Potency,[2],inactive
Nc1ccc(/C=C/C(=O)NCc2cc3cc(-c4ccc(C(=O)N5CCC(F)(F)CC5)cc4)cc(-c4ccc(F)cc4)c3o2)cn1,Potency,[1],inactive
same,Potency,[2],235 nM (active) and 231 nM (active)
Nc1ncnc2c([C@@H]3N[C@H](CO)[C@@H](O)[C@H]3O)c[nH]c12,Potency,[1],inactive
same,Potency,[2],inactive
C[C@@H]1CCC2C(C)(C)[C@H](O)CC[C@]2(C)[C@@]12Cc1c(O)cc3c(c1O2)CNC3=O (stereo not given in full),Potency,[1],inactive
same,Potency,[2],inactive
C[C@]1(CO)CCC[C@]2(C)C3=C(CCC12)COC3 (stereo not given in full),Potency,[1],inactive
same,Potency,[2],inactive
CC1=CC2C(CC1OC1OC(CO)C(O)C(O)C1O)C(C)CC(=O)C2C(C)C (stereo not given),Potency,[1],inactive
same,Potency,[2],inactive
C/C(=C\CCC(C)CCO)C(=O)O[C@@H]1[C@@H](O)[C@H](OC2OC=C(C(=O)O)C3CCC(C)(O)C23)O[C@H](CO)[C@H]1O (stereo not given in full),Potency,[1],inactive
same,Potency,[2],inactive
O=C(O)c1cn(C2CC2)c2cc(N3C[C@@H]4C[C@H]3CN4)c(F)cc2c1=O,Potency,[1],inactive
same,Potency,[2],inactive
COC(=O)C1=CO[C@@H](O[C@@H]2O[C@H](CO)[C@@H](O)[C@H](O)[C@H]2O)[C@@H]2C(COC(C)=O)=C[C@H](O)[C@H]12,Potency,[1],inactive
same,Potency,[2],inactive
O=C(NOCC(O)CO)c1ccc(F)c(F)c1Nc1ccc(I)cc1F (stereo not given),Potency,[1],inactive
same,Potency,[2],inactive
Nc1ncnc2c1ncn2CCNCCCCCO,Potency,[1],inactive
same,Potency,[2],inactive
Cc1ccc(C(=O)N(CCCN)C(c2nc3cc(Cl)ccc3c(=O)n2Cc2ccccc2)C(C)C)cc1 (stereo not given),Potency,[1],inactive
same,Potency,[2],0.0058 µM (active)
CC1(C)CC[C@]2(C(=O)O[C@@H]3O[C@H](CO)[C@@H](O)[C@H](O)[C@H]3O)CC[C@]3(C)C(=CCC4[C@@]5(C)CC[C@H](O[C@@H]6O[C@H](C(=O)O)[C@@H](O)[C@H](O[C@@H]7O[C@H](CO)[C@H](O)[C@H](O)[C@H]7O)[C@H]6O)C(C)(C)C5CC[C@]43C)C2C1 (stereo not given in full),Potency,[1],inactive
same,"activity change, negative = viability loss",[2],-8.36% [at 9.23 µM]
CC1C(=O)CC2C3CCC(C(=O)O)C12CC3(C)CO (stereo not given),Potency,[1],inactive
same,Potency,[2],inactive
C=C[C@H]1[C@H](O[C@@H]2O[C@H](CO)[C@@H](O)[C@H](O)[C@H]2O)OC=C(C(=O)OC)[C@H]1C/C=C(/C=O)[C@@H]1C(C(=O)OC)=CO[C@@H](O[C@@H]2O[C@H](CO)[C@@H](O)[C@H](O)[C@H]2O)[C@@H]1C=C,Potency,[1],inactive
same,Potency,[2],inactive
CCC(COC)n1nnc2c(Nc3ccc(OC)cc3C)nc(C)cc21 (stereo not given),Potency,[1],inactive
same,Potency,[2],inactive
COC(=O)CC(O)C1OC(c2ccccc2)C(O)C1O (stereo not given),Potency,[1],inactive
same,Potency,[2],inactive
C[C@@H]1O[C@@H](O[C@H]2[C@H](O[C@H]3[C@H](O)[C@@H](C(=O)O)O[C@@H](O[C@H]4CC[C@@]5(C)C(CC[C@]6(C)C5CC[C@]57OC[C@@]8(CCC(C)(C)CC85)[C@H](O)C[C@]76C)C4(C)C)[C@@H]3O[C@@H]3O[C@H](CO)[C@@H](O[C@@H]4OC[C@@H](O)[C@H](O)[C@H]4O)[C@H](O)[C@H]3O)O[C@H](CO)[C@H](O)[C@@H]2O)[C@H](O)[C@H](O)[C@H]1O (stereo not given in full),"activity change, negative = inhibition",[1],2.06% [at 12.4 µM]
same,"activity change, negative = viability loss",[2],0.445% [at 9.23 µM]
C=C[C@@](C)(O)CC/C=C(\C)C(=O)O[C@@H]1[C@@H]2O[C@]2(C)[C@H]2[C@H](O[C@@H]3O[C@H](CO)[C@@H](O)[C@H](O)[C@H]3O)OC=C[C@@]12O,Potency,[1],inactive
same,Potency,[2],inactive
CCOc1ccc(S(=O)(=O)n2c(C)nc3ccccc32)cc1,Potency,[1],inactive
same,Potency,[2],8.93 µM (active)
C=C1CC[C@@H]2[C@@](C)(CO[C@@H]3O[C@H](CO)C(O)[C@H](O)C3O)[C@H](O)CC[C@@]2(C)[C@@H]1CC/C(C)=C/CO (stereo not given in full),Potency,[1],inactive
same,"activity change, negative = viability loss",[2],3.18% [at 9.23 µM]
COC(=O)CC(C)(O)CC(=O)OCc1ccc(O[C@@H]2O[C@H](CO)[C@@H](O)[C@H](O)[C@H]2O)cc1 (stereo not given in full),Potency,[1],inactive
same,Potency,[2],inactive
OC[C@H]1O[C@@H](Oc2ccccc2)[C@H](O)[C@@H](O)[C@@H]1O,Potency,[1],inactive
same,Potency,[2],inactive
CC1(O)CC(O)C2(O)C=COC(O[C@@H]3O[C@H](CO)[C@@H](O)[C@H](O)[C@H]3O)C12 (stereo not given in full),Potency,[1],inactive
same,Potency,[2],inactive
CC1(C)C2CC=C(COC3OC(COC4OCC(O)(CO)C4O)C(O)C(O)C3O)C1C2 (stereo not given),Potency,[1],inactive
same,Potency,[2],inactive
CC(=O)O[C@H]1[C@@H](O)[C@H](O[C@H]2[C@@H]3C=CO[C@@H](O[C@H]4O[C@@H](CO)[C@H](O)[C@@H](O)[C@@H]4O)[C@@H]3[C@@]3(CO)O[C@@H]23)O[C@@H](C)[C@@H]1OC(=O)/C=C/c1ccccc1,Potency,[1],inactive
same,Potency,[2],inactive
C=C1C(=O)O[C@H]2C1[C@H](OC(=O)/C(=C/CO)COC(=O)/C(C)=C/CO)CC(=C)[C@@H]1CC(=O)[C@@H](C)[C@@H]12 (stereo not given in full),Potency,[1],inactive
same,Potency,[2],3.55 µM (active)
CCCC(=O)NCCc1csc(-c2ccc(Cl)cc2)n1,Potency,[1],inactive
same,Potency,[2],12.9 µM (active)
Cn1c(=O)cc(N2CCCC(N)C2)n(Cc2cc(F)ccc2C#N)c1=O (stereo not given),Potency,[1],inactive
same,Potency,[2],inactive
CC(C)C(=O)OC[C@H]1O[C@H](O[C@H]2O[C@H](CO)[C@@H](O)[C@H](O)[C@H]2O)[C@H](O)[C@@H](O)[C@@H]1O,Potency,[1],inactive
same,Potency,[2],inactive
COc1ncc(Nc2ncc([C@@H](C)N3CCN(S(C)(=O)=O)CC3)cc2-c2nc(C)nc(N)n2)cc1F,Potency,[1],inactive
same,Potency,[2],0.0052 µM (active)
CC(C)(O[C@@H]1O[C@H](CO)[C@@H](O)[C@H](O)[C@H]1O)C(OC(=O)/C=C\c1ccc(O)cc1)C(=O)OCc1ccc(O[C@@H]2O[C@H](CO)[C@@H](O)[C@H](O)[C@H]2O)cc1 (stereo not given in full),Potency,[1],inactive
same,Potency,[2],inactive
CCOc1cc(C)c(Cl)cc1S(=O)(=O)n1cnc2ccccc21,Potency,[1],inactive
same,Potency,[2],inactive
CC(=O)OC12COC1CC(O)C1(C)C(=O)C(O)C3=C(C)C(OC(=O)C(O)C(NC(=O)OC(C)(C)C)c4ccccc4)CC(O)(C(OC(=O)c4ccccc4)C21)C3(C)C (stereo not given),Potency,[1],inactive
same,Potency,[2],0.0065 µM (active)
COc1cc(/C=C/C(=O)O[C@H]2[C@H](O)[C@@H](CO)O[C@@]2(CO)O[C@H]2O[C@H](CO)[C@@H](O)[C@H](O)[C@H]2O)ccc1O,Potency,[1],inactive
same,Potency,[2],inactive
CC1(C)C2CC(OC3OC(COC4OCC(O)(CO)C4O)C(O)C(O)C3O)C1(C)CC2O (stereo not given),Potency,[1],inactive
same,Potency,[2],inactive
O=C1C=CC2OC(c3ccccc3)C(O)C2O1 (stereo not given),Potency,[1],inactive
same,Potency,[2],5.78 µM (active)
CC1=C(/C=C/C(C)=C\C=C\C(C)=C/C(=O)O)C(C)(C)CCC1,Potency,[1],inactive
same,Potency,[2],inactive
C/C=C/C=C/[C@@H]1O[C@](O)([C@H](CC)C(=O)NC/C=C/C=C(\C)[C@@H](OC)[C@@H](C)C2OC(/C=C/C=C/C=C(\C)C(=O)c3c(O)cc[nH]c3=O)[C@H](O)[C@@H]2O)[C@H](O)[C@H](O)C1(C)C (stereo not given in full),Potency,[1],inactive
same,Potency,[2],inactive
